Bioassay records deposited in PubChem BioAssay by National Center for Advancing Translational Sciences (NCATS).
FLuc inh-1 – Photinus pyralis luciferase inhibition; P08659; purified P. pyralis luciferase, luminescence, biochemical; Potency, µM (titrated, usually from 115 µM), hits mostly inhibitors; 76,000 compounds, 2.5% hits; also: % is scaled to controls: 0 for no effect and ±100 for the full control effect; nearly all actives have a fitted effect of over 65% in size
Target sequence (P08659 whole entry, looked up): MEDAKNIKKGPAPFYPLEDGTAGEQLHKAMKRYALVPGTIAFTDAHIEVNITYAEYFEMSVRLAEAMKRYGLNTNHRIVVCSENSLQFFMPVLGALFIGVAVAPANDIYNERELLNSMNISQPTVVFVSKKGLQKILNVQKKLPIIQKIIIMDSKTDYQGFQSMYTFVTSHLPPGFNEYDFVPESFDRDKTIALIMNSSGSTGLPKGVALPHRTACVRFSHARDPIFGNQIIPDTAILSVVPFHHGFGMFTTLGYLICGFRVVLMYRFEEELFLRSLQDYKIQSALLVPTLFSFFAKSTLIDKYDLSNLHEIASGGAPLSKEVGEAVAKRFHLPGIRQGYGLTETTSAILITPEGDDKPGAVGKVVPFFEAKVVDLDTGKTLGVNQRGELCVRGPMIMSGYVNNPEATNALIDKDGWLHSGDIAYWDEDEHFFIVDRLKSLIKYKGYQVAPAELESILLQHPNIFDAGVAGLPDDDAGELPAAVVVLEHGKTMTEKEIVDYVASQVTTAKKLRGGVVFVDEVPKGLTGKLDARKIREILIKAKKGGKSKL
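Purified 10nM P. pyralis luciferase with 10uM D-luciferin and 10uM ATP in 50mM Tris acetate pH 7.5, 10mM Mg acetate, 0.01% Tween-20, 0.05% BSA. qHTS titration; luminescence read by CCD imager.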
HEK cytotox – kills HEK 293 cells; HEK 293 viability, ATP luminescence (CellTiter-Glo), 48-72 h; Potency, µM (highest dose often 115 µM), for the others: at the highest dose activity change, negative = cytotoxicity, actives largely listed as inhibitors; 94,000 compounds, 6.6% hits; AID 1345083; also: % is scaled to controls: 0 for no effect and ±100 for the full control effect; nearly all actives have a fitted effect of over 60% in size
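Cytotoxicity was scored by loss of ATP-coupled luminescence (CellTiter-Glo) in HEK 293 cells. Compound treatment ran 48 or 72 hr at 37 degree Celsius, 5% CO2, 95% humidity.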
3T3 cytotox – NIH 3T3 cell cytotoxicity | NIH 3T3 viability, CellTiter-Glo ATP luminescence, 48-72 h | Potency, µM (titrated, usually from 96.7 µM), for inactives: at the highest dose activity change, negative = cytotoxicity, usual class: inhibitors | 94,000 compounds, 4.3% hits; also: % is scaled to controls: 0 for no effect and ±100 for the full control effect; nearly all actives have a fitted effect of over 55% in size
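NIH 3T3 cells at 400 cells/well received 23 nL of compound by pintool and were incubated 48 or 72 h at 37 °C. Viability was read as ATP-coupled CellTiter-Glo luminescence.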
hNpr1 antagonist – blocks ANP-stimulated signaling of human Npr1 receptor; P16066; HEK293 hNpr1 GloSensor cGMP, ANP-stimulated luminescence; Potency, µM (titrated, usually from 46.3 µM), for the others: top-dose activity change, negative = inhibition, most hits filed as inhibitors; 76,000 compounds, 1.6% hits; calls by dose curve; also: % is scaled to controls: 0 for no effect and ±100 for the full control effect; nearly all actives have a fitted effect of over 60% in size
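HEK293 cells stably expressing human Npr1 and cGMP GloSensor pGS-40F, loaded 2 h with 2% GloSensor reagent, given compound 30 min at room temperature. Luminescence read before and 20 min after 0.1 nM hNppA.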
FLuc SDR -ATP – firefly luciferase binding stabilization, ATP absent; Purified FLuc-C-HiBiT, Nano-Glo HiBiT luminescence, no ATP; shares compounds with FLuc inh-1; 1,300 compounds, 7.8% hits; Potency, µM (doses to about 32.7 µM), for inactives: top-dose activation (signal gain), hits mostly activators; also: nearly all actives have a fitted effect of over 55% in size
FLuc SDR ATP – firefly luciferase binding stabilization, ATP added | shares compounds with FLuc inh-1 | purified FLuc-C-HiBiT + ATP, HiBiT complementation luminescence | Potency, µM (top dose mostly 32.7 µM), for inactives: top-dose activation (gain of signal), most hits filed as activators | AID 1963319 | 1,300 compounds, 8.7% hits;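 also: signal reports ligand binding via conformational change of the enzyme rather than luciferase catalysis; % of control where 0% means no effect; nearly all actives have a fitted effect of over 55% in size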
FLuc inh-2 – blocks firefly luciferase enzymatic activity | 1,300 compounds, 42% hits | AID 1963320 | shares compounds with FLuc inh-1 | purified FLuc-C-HiBiT enzyme, luciferin luminescence | Potency, µM (series often up to 32.7 µM), for the others: top-dose activity change, negative = inhibition, most hits filed as inhibitors; also: % is scaled to controls: 0 for no effect and ±100 for the full control effect; nearly all actives have a fitted effect of over 70% in size
The depositor's hits bear a star; i = inactive; ? = inconclusive; . = no result given; [ ] = dose if it differs, or a comment. Compounds with a hit are over-represented: about 11% of the library has one in this group of screens. Unless noted, calls follow the shape of the dose curve; as a rule, active = well fitted curve in the direction sought with a large enough effect; inconclusive = small, poorly fitted or top-dose-only effect, or another doubt; inactive = no such curve, though single readings can be large; an effect the other way counts as inactive or inconclusive. Potency is read from the fitted curve at half-maximal effect.

SMILES	FLuc inh-1	HEK cytotox	3T3 cytotox	hNpr1 antagonist	FLuc SDR -ATP	FLuc SDR ATP	FLuc inh-2
O=C1CCc2cc(NC(=O)c3n[nH]c4ccccc34)ccc2N1	2.82µM*	?	?	-26.2%	?	?	3.13µM*
Cc1[nH]cnc1CN1CCNc2cc(Nc3ccccc3)ncc2C1	6.31µM*	?	?	-5.1%[70.6 µM]	27.5%[49.3 µM]	15.9%[49.3 µM]	?
COCCN1CCC2(C1)CN(C)c1ccc(C(=O)Nc3ccn(C)n3)cc12 (stereo not drawn)	.	.	.	.	?	?	10.1µM*
CCOc1ccc(/C=C/c2nc3ccccc3n2S(=O)(=O)c2cccc(Cl)c2)cc1	.	.	.	.	3.13µM*	?	0.394µM*
O=C(O)CCC1CCN(c2cc(NC3CC3)ncn2)CC1	5.01µM*	5.3%	-11.9%	-0.4%	15.6%	3.94µM*	3.13µM*
COCC(=O)N1CCN(c2ccc3nnc(C4CC4)n3n2)CC1	.	-3.5%[172 µM]	-28.3%[138 µM]	.	.	.	.
CCCCNC(=O)c1cccc2c1CCN2C(=O)Nc1ccccc1	3.55µM*	?	-24.9%	?	24.0%	1.97µM*	1.57µM*
Cc1c(-c2ccccc2F)[nH]c2ccc(CNC(=O)C3CCCN(C(N)=O)C3)cc12 (stereo not drawn)	3.55µM*	?	?	-4.5%	30.6%	?	5.56µM*
COc1ccccc1C(=O)N1CCC2(CC1)C(=NC1CCCCC1)NC(=O)N2c1cc(F)cc(F)c1	.	i	i	.	.	.	.
COc1ccc(CN2C(=O)[C@@H]3C[C@@H](CN3Cc3ccc(S(C)(=O)=O)cc3)Oc3ccccc32)cc1	i	?	?	-2.4%	.	.	.
COc1ccccc1-c1nc(-c2ccc(C(=O)O)cc2)no1	.	.	.	.	15.7%	2.21µM*	1.97µM*
CN(Cc1ccccc1)C(=O)[C@H]1C[C@@H](O)[C@H](O)[C@@H]2N=C(Nc3ccc(-n4cccn4)cc3)S[C@@H]21	12.6µM*	?	-27.3%	6.0%	9.2%	?	?
O=C(c1ccco1)N1CCCC(c2noc(COc3ccccc3)n2)C1 (stereo not drawn)	i	?	?	0.0%	.	.	.
CN(C)C1CCN(c2ccc(-c3nc(CCCc4ccccc4)no3)cn2)CC1	5.62µM*	28.2µM*	35.5µM*	-15.1%	10.7%	12.9%	-17.2%
Cc1ccc(C(=O)N2CCN(c3cc(-c4ccccc4)[nH]n3)CC2)cc1	i	?	?	?	.	.	.
COc1ccc(CNC(=O)Nc2cccc(-c3ccc(N4CCCCC4)nn3)c2)cc1	0.251µM*	?	?	8.91µM*	1.97µM*	?	0.495µM*
CCc1ccc(Nc2nc(-c3ccccc3F)no2)cc1	2.51µM*	?	?	12.6µM*	19.7%	19.3%	6.24µM*
Clc1ccc(-c2cn3cc(Cc4ccccc4)sc3n2)cc1	.	.	.	.	29.5%	?	0.785µM*
CCN1C(=O)CN(C(=O)Cc2ccccc2)CC12CCOCC2	.	-5.7%	-21.4%	.	.	.	.
COc1ccccc1NC(=O)CN1C(=O)CC(c2ccc(C)c(C)c2)=Nc2ccccc21	.	.	.	.	19.4%	14.9%	?
CC(=O)N1CCN(C(=O)c2ccc3nc(-c4cccc(C)n4)oc3c2)CC1	.	-6.8%	-20.2%	.	.	.	.
O=C(C1CCN(CC2CC2)CC1)N1CCC(c2nc3ncccc3[nH]2)CC1	.	i	-3.5%	.	.	.	.
CC(C)NC(=O)N[C@H]1CCN2C(=O)c3cc(-c4ccc(Cl)cc4)ccc3NC(=O)[C@H]12	i	-13.9%[172 µM]	-25.4%[174 µM]	1.2%[70.6 µM]	.	.	.
Cc1c(-c2ccccc2)[nH]c2c(CNC(=O)C3=NN(C)C(=O)CC3)cc(Cl)cc12	3.98µM*	44.7µM*	44.7µM*	-28.8%	12.1%	8.9%	?
Cc1ccc(Cc2cn3cc(-c4ccccc4)nc3s2)cc1	.	.	.	.	?	?	0.442µM*
SMILES	FLuc inh-1	HEK cytotox	3T3 cytotox	hNpr1 antagonist	FLuc SDR -ATP	FLuc SDR ATP	FLuc inh-2
CCC1(O)CCC12CCN(C(=O)c1ccc(OC)nc1)CC2 (stereo not drawn)	.	-6.9%	-29.1%	.	.	.	.
c1ccc(COc2cccc(-c3nc4ccccc4s3)c2)cc1	.	.	.	.	25.6%	18.4%	4.95µM*
CC(=O)Nc1cccc(-c2n[nH]c3c2CC(=O)N(CC2CC2)C3)c1	i	?	?	-9.5%[70.6 µM]	.	.	.
O=C(Nc1ncc(-c2ccccc2)c2c1OCC2)C1CCOCC1	i	?	?	-0.9%[70.6 µM]	.	.	.
COc1ccc(-c2cnc3[nH]cc(CC(=O)N4CCN(c5ccccn5)CC4)c3c2)cc1	7.08µM*	79.4µM*	?	?	24.2%[49.3 µM]	15.2%[49.3 µM]	?
COc1ccccc1-n1c(=O)c(C(=O)N2CCN([S+](=O)([O-])c3c(C)noc3C)CC2)nc2cccnc21	.	4.1%	-3.1%	.	.	.	.
O=[S+]([O-])(NC1CCN(c2nc3ncccc3o2)CC1)c1cccc(C(F)(F)F)c1	i	?	?	0.6%	.	.	.
CN1c2cc(C(=O)Nc3cc(F)ccc3F)ccc2C(=O)N2CCCCCC21 (stereo not drawn)	11.2µM*	?	?	-5.9%	12.4%	?	?
CCOc1ccc(NC(=O)Nc2cccc(C(=O)O)c2)cc1	.	.	.	.	4.42µM*	0.007µM*	0.0088µM*
O=C(c1[nH]ncc1Cl)N1CCOC(Cc2cccc(C(F)(F)F)c2)C1 (stereo not drawn)	12.6µM*	?	-29.1%	-3.0%	12.6%	11.9%	-14.5%
c1ccc(CN(Cc2nc(-c3ccccn3)no2)CC2CC2)cc1	i	?	1.2%	-0.9%	.	.	.
Cc1ccc2oc(=O)c(-c3nc(-c4cccs4)no3)cc2c1	.	.	.	.	14.4%	12.9%	-13.6%
CCOc1ccc(-c2cc3c(=O)n(CCNC(=O)c4ccncc4)ccn3n2)cc1	6.31µM*	?	-6.1%	-16.8%	?	?	3.51µM*
O=[S+]([O-])(Nc1ccccc1)c1ccc2c(c1)OCCN(Cc1ccc(F)cn1)C2	i	?	?	-19.3%[70.6 µM]	.	.	.
CCCn1cc(-c2ccncc2)cc1C(=O)N1CCN(c2ccccn2)CC1	i	?	?	?	.	.	.
